An excerpt weighted towards active compounds, which were near 4% of everything screened.
Mtb FBA inh: inhibitors of M. tuberculosis fructose-bisphosphate aldolase | purified M. tuberculosis FBA, fluorescence read-out | inhibition, % at 1 µM | 2.3% of 360,000 active | AID 588726; in the data active = inhibition above about 27%
GDH-TPI counter: inhibits GDH-TPI coupling enzymes, artifact for Mtb FBA screen; GDH-TPI coupled enzyme counterscreen, NADH absorbance; inhibition, % at 4.8 µM; 1.2% of 360,000 active; AID 588335; in the data active = inhibition above about 30%
Rv3671c inh: inhibits the M. tuberculosis serine protease Rv3671c; P9WHR9; inhibition, % at 5.96 µM; 0.048% of 320,000 active; AID 2606; in the data active = inhibition above about 38%;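 also: extracellular domain of Rv3671c used as enzyme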
RecA splice inh: Mtb RecA intein splicing inhibition; 0.75% of 290,000 active; cell-free RecA intein splicing, fluorescence; inhibition, % (no concentration beside the values); AID 2221; P9WHJ3; in the data active = inhibition above about 30%
Mtb betalactam: beta-lactam sensitization of Mtb H37Rv. inhibition, % at 25 µM. 0.27% of 330,000 active. M. tuberculosis H37Rv growth with meropenem, percent inhibition; call rule not given here;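 also: growth measured after seven days incubation then overnight dye step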
UGM FP inh: Mtb UDP-galactopyranose mutase inhibition | inhibition, % at 10 µM | P9WIQ1 | purified UGM, fluorescence polarization probe displacement | 0.06% of 320,000 active; in the data active = inhibition above about 10%, passing the limit was not always enough
A number is an active result; 0 = inactive; - = not tested or not shown; + = active, no number.

SMILES	Mtb FBA inh	GDH-TPI counter	Rv3671c inh	RecA splice inh	Mtb betalactam	UGM FP inh
O=C(O)c1ccc(N/N=C/c2ccc(-c3cc(Cl)ccc3Cl)o2)cc1	0	0	0	0	0	0
Cc1cc(OCC(=O)NCC2CCC(C(=O)O)CC2)c2c(C)cc(=O)oc2c1 (stereo not drawn)	0	0	0	0	0	0
Cc1cc(OCC(=O)NC2CCN(Cc3ccccc3)CC2)c2c(C)cc(=O)oc2c1	0	0	0	0	0	0
CCOc1ccc(-n2nc3cc(C)c(N)cc3n2)cc1	163.5	0	0	0	0	0
CC(C)(C)c1ccc(C2C(C#N)=C(N)Oc3n[nH]c(-c4cccnc4)c32)cc1 (stereo not drawn)	0	0	0	0	0	0
O=C(O)c1cc(-c2ccc(O)cc2)nc2ccccc12	-	-	0	-	0	0
COCCCNC(=S)N(CCCO)Cc1cc2cc3c(cc2[nH]c1=O)OCO3	0	32	0	-	0	0
COc1c2c(cc3oc(=O)c4c5ccc(O)cc5oc4c13)OC(C)(C)CC2	0	0	0	0	0	0
N=C1CCCC1C(=S)SCCC(N)=O (stereo not drawn)	0	0	-	-	-	-
Cc1cc(C)c(NC(=O)C2c3ccccc3Oc3ccccc32)c(C)c1	0	0	0	0	0	0
CCCn1c(O)c(N=NC(=O)CNC(=O)c2cccnc2)c2ccccc21	0	0	0	0	0	0
O=C1N=C(N2CCN(c3ccccc3)CC2)S/C1=C/c1ccco1	0	34	0	0	0	0
N=c1c(C(=O)NCC2CCCO2)cc2c(=O)n3ccccc3nc2n1Cc1ccc(F)cc1 (stereo not drawn)	+	0	0	0	0	0
CCCOc1ccc(/C=N/Nc2ccccn2)cc1OC	0	35	0	0	0	0
CC(=O)c1cccc(NC(=O)/C(=C\c2ccco2)NC(=O)c2cccs2)c1	0	32	0	0	0	0
O=C(c1cc(-c2cccc(Cl)c2)nc2ccccc12)N1CCN(c2ccccn2)CC1	0	0	0	0	0	0
COc1ccc(C(=O)n2nnc3ccccc32)cc1OC	0	0	0	-	0	0
CCOC(=O)c1cnc2nc(C)[nH]n2c1=O	0	0	0	0	0	-
C=COC(=O)c1sc2nc(C)cc(C)c2c1N	134	0	0	0	0	0
Cc1ccc(/C=c2\sc3nc(-c4ccco4)nn3c2=O)o1	0	39.7	0	0	0	0
O=S(=O)(c1ccc(F)cc1)c1snnc1-c1ccccc1	0	0	0	69.3	0	0
COc1cccc(-c2cc(C(F)(F)F)c(C#N)c(=O)[nH]2)c1	+	0	0	0	0	0
COc1ccc2cc3cc(C(=O)NCc4cccnc4)oc3nc2c1	+	0	0	0	0	0
Cc1ccc(N2C(=O)c3ccccc3C2C(=O)c2ccc(O)cc2O)cc1 (stereo not drawn)	0	43	0	0	0	0
Cc1ccc(CS(=O)(=O)c2ncc(Cl)c(C(=O)Nc3ccc(OC(F)F)cc3)n2)cc1	0	0	0	0	0	0
SMILES	Mtb FBA inh	GDH-TPI counter	Rv3671c inh	RecA splice inh	Mtb betalactam	UGM FP inh
NNC(=O)/C(=C\c1ccco1)NC(=O)c1ccco1	0	35	0	0	0	0
COc1cc(NC(=O)COC(=O)[C@@H]2CCCN2S(=O)(=O)c2ccc(Cl)cc2)cc(OC)c1OC	0	0	0	0	0	0
COc1cccc(-c2cc(C(F)(F)F)n3nc(N)nc3n2)c1	0	36.3	0	0	0	0
CCCC1C(C#N)=C(N)Oc2cc(C)n(C)c(=O)c21 (stereo not drawn)	114	0	0	0	0	0
COc1ccc(C(CNC(=O)CNC(=O)c2ccccc2)N2CCCC2)cc1 (stereo not drawn)	0	0	0	-	0	0
Cc1cccc(C(=O)Nc2cccc(NC(=O)c3ccccc3)c2)c1	0	0	0	0	0	0
N#Cc1sc2nc(-c3ccccc3)cc(-c3ccco3)c2c1N	0	0	0	0	0	0
COC(=O)C1=CN(Cc2ccc(OC)c(OC)c2)C=C(C(=O)OC)C1c1cccc(F)c1	123	0	0	-	0	0
CCCc1[nH]nc2c1C(c1ccc(OC(=O)N3CCOCC3)cc1)C(C#N)=C(N)O2 (stereo not drawn)	0	0	0	48	0	0
O=C(O)c1ccc2cc(-c3ccccc3)[nH]c2c1	+	0	0	0	0	0
O=C(c1c[nH]c(C(=O)C(Cl)(Cl)Cl)c1)c1ccc(F)cc1F	0	0	0	33.8	0	0
O=C1N=C(N2CCCCC2)S/C1=C\c1ccccc1F	0	45	0	0	0	0
N#Cc1c(NC(=O)CSc2nnc(-c3ccccc3)o2)sc2c1CCCC2	0	30.9	0	0	0	0
Cc1ccc(NC(=O)CSc2nc(=O)n(CCCN(C)C)c3c2CCC3)c(C)c1	0	0	0	0	0	0
Cc1ccsc1/C=N\Nc1cn[nH]c(=O)c1Cl	0	0	0	0	0	0
CC(C)n1c(O)c(N=NC(=O)CNC(=O)CCc2ccccc2)c2ccccc21	0	31.2	0	0	0	0
COc1ccc2cc3cc(C(=O)N4CCN(c5ccccn5)CC4)oc3nc2c1	0	41.7	0	0	0	0
COc1cc2c(cc1OC)CN(C(=O)c1cccc(S(=O)(=O)N3CCc4ccccc43)c1)CC2	0	0	0	-	0	0
Cc1ccc(C(=O)N(Cc2nc3ccccc3c(=O)[nH]2)C2CCCC2)cc1	0	0	0	0	0	0
COc1ccccc1C(=O)NCC(=O)N=Nc1c(O)n(C(C)C)c2ccccc12	0	31.0	0	0	0	0
CN(C)CCNC(=O)Cn1ccc2cc(S(=O)(=O)N3CCCCC3)ccc21	0	0	0	0	0	0
Cn1c(/C(C#N)=C/c2cccc(O)c2)nc2ccccc21	0	0	0	0	0	0
COc1cc(/C=C2\SC(=O)NC2=O)ccc1OCC(=O)N1CCOCC1	0	36.8	0	-	0	0
COc1cccc(-c2nnc(NC(=O)c3ccc(Cl)s3)o2)c1	0	41	0	0	0	0
CCOC(=O)C1CCN(S(=O)(=O)c2ccc3[nH]c(=O)c(=O)[nH]c3c2)CC1	0	0	0	0	0	0
COc1ccc(-c2ccc3oc(-c4ccc(OC)cc4)c(C#CCO)c3c2)cc1	0	31	0	0	0	0
Cc1cc(NC(=O)COC(=O)c2ccccc2NCCO)no1	127	0	0	-	0	0
N#Cc1c(C(F)(F)F)cc(-c2ccccc2)[nH]c1=O	+	0	0	0	0	0
NS(=O)(=O)c1ccc(-c2ccc(/C=N/Nc3ccc(C(=O)O)cc3)o2)cc1	0	34	0	0	0	0
CC1CCCCC1NC(=O)NC(=O)CCl (stereo not drawn)	0	0	0	34	0	0

High-throughput results: PubChem BioAssay, several laboratories
